The nature of test [1]: compound effects on lung adenocarcinoma cell viability – A549, calcein-AM fluorescence, 48 h, basal, profiling panel (AID 1162). Further: test concentration not given here. The settings on record: higher = more signal.
A short description of test [2]: compound effects on differentiated 3T3-L1 adipocyte viability – cell-based, 3T3-L1 adipocytes, calcein-AM fluorescence, 48 h, basal, profiling panel (AID 1163). Further: test concentration not given here. The following applies: 3T3-L1 adipocytes viability, higher = more signal.
Test [3] is described as follows: compound effects on hepatocellular carcinoma cell viability – HepG2, calcein-AM fluorescence, 48 h, basal, profiling panel (AID 1164). Further: test concentration not given here. The settings on record: higher = more signal.
Test [4] can be described thus: compound effects on multiple myeloma cell viability – MM1S, calcein-AM fluorescence, 48 h, basal, profiling panel (AID 1165).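 Further: viability of MM1S multiple myeloma cells under basal unstimulated conditions; test concentration not given here.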 The settings on record: higher = more signal.
Test [5] in a line: calcein-AM signal in unstimulated myeloma cells – cell-based, calcein-AM fluorescence, 48 h, PK04 Diversity Set, profiling panel (AID 1166).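 Further: cells grown under basal conditions without added stimulus; test concentration not given here.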 The settings on record: RPMI8226 myeloma viability, higher = more signal.
Test [6] in a line: JC-1 mitochondrial signal, unstimulated HepG2 cells – cell-based, JC-1 fluorescence, 24 h, 100 nL compound, profiling panel (AID 1167). Further: test concentration not given here. The following applies: HepG2 mitochondrial potential, higher = more signal.
Test [7] is described as follows: JC-1 mitochondrial signal, unstimulated adipocytes – cell-based, JC-1 fluorescence, 3T3-L1 adipocytes, 24 h, 100 nL compound, profiling panel (AID 1168). Further: test concentration not given here. The settings on record: JC-1 mitochondrial fluorescence, higher = more signal, called active from +8 up or from −8 down.
The nature of test [8]: JC-1 mitochondrial signal, unstimulated myeloma cells – cell-based, JC-1 fluorescence, RPMI8226, 24 h, 100 nL compound, profiling panel (AID 1169). Further: test concentration not given here. The settings on record: JC-1 mitochondrial potential fluorescence, higher = more signal.
Test [9] can be described thus: JC-1 mitochondrial signal, unstimulated MM1S myeloma – cell-based, JC-1 fluorescence, 24 h, 100 nL compound, profiling panel (AID 1170). Further: test concentration not given here. The following applies: MM1S mitochondrial potential, higher = more signal.
The nature of test [10]: resazurin metabolic signal in A549 cells – cell-based, resazurin fluorescence, 24 h, PK04 Diversity Set, profiling panel (AID 1171). Further: test concentration not given here. The settings on record: A549 viability, higher = more signal, called active from +8 up or from −8 down.
Test [11] in a line: resazurin metabolic signal in HepG2 cells – cell-based, resazurin fluorescence, 24 h, PK04 Diversity Set, profiling panel (AID 1172). Further: test concentration not given here. The settings on record: HepG2 viability, higher = more signal.
The nature of test [12]: budding yeast growth changes without added modifier – OD600, strain BY4716, 24 h, basal condition, primary screen (AID 1173). The settings on record: S. cerevisiae BY4716 growth, OD600, 24 h; higher = more signal, called active from +8 up or from −8 down.
Test [13] can be described thus: viability profiling in MM1S myeloma cells – cell-based, resazurin fluorescence, basal, 24 h, PK04 Diversity Set, profiling panel (AID 1174). Further: test concentration not given here. The settings on record: higher = more signal, called active from +8 up or from −8 down.
The target of test [14] is Dihydroorotate dehydrogenase (quinone), mitochondrial (Plasmodium falciparum (isolate 3D7)) (UniProt Q08210). The test is described as follows: inhibition of P. falciparum DHODH – biochemical, C-terminal His tag, absorbance 600 nm, primary screen (AID 1175).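 Further: recombinant parasite enzyme with a five histidine tag at its C terminus; test concentration not given here.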 The settings on record: PfDHODH enzyme, DCIP absorbance 600 nm; higher = more signal, called active from +8 up or from −8 down.
Chain of Dihydroorotate dehydrogenase (quinone), mitochondrial (Plasmodium falciparum (isolate 3D7)) (Q08210 whole entry, looked up): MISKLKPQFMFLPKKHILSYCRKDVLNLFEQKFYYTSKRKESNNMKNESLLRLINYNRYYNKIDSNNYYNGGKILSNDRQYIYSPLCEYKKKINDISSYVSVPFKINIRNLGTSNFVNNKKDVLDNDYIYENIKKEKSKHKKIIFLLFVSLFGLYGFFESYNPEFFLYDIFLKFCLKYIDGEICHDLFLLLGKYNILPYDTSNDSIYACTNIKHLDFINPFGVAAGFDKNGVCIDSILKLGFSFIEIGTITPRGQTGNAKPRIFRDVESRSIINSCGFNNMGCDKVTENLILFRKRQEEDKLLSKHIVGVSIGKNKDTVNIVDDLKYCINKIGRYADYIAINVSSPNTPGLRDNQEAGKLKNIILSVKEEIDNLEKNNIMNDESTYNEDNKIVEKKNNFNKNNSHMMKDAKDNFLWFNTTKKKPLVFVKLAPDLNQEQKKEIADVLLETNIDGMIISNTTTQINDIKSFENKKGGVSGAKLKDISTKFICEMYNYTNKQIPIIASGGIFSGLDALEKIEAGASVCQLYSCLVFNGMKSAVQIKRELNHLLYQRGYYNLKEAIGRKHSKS

The nature of test [15]: inhibition of PAO1 biofilm formation – strain PAO1, LB-PBS medium, absorbance 600 nm, primary screen (AID 1176). Further: test concentration not given here. The following applies: P. aeruginosa PAO1 growth/biofilm, A600, 12 h; higher = more signal.
Test [16] in a line: growth modulation of vineyard yeast isolate – strain RM11-1a, OD600, basal, 24 h, primary screen (AID 1177).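 Further: cultures grown under basal conditions with no added stressor; test concentration not given here.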 The settings on record: S. cerevisiae RM11-1a growth, OD600, 24 h; higher = more signal, called active from +8 up or from −8 down.
Test [17] is described as follows: growth of efflux-deficient E. coli DRC39 – strain DRC39, OD650, 24 h, E. coli filamentation inducers, primary screen (AID 1178).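 Further: growth measured as culture turbidity by optical density at 650 nm; test concentration not given here.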 The settings on record: E. coli DRC39 acrAB, higher = more signal, called active from +8 up or from −8 down.
The nature of test [18]: growth of efflux-deficient E. coli DRC39 – strain DRC39, OD650, 48 h, E. coli filamentation inducers, primary screen (AID 1179).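 Further: screen aims at cell division blockers that make cells filament.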 The following applies: E. coli DRC39 delta-acrAB growth, higher = more signal, called active from +8 up or from −8 down.
Test [19] is described as follows: viability profiling in RPMI8226 myeloma cells – cell-based, resazurin fluorescence, basal, 24 h, PK04 Diversity Set, profiling panel (AID 1180).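 Further: RPMI8826 multiple myeloma cell line at 5000 cells per well; test concentration not given here.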 The following applies: higher = more signal.
Test [20] has as its target E3 ubiquitin-protein ligase XIAP (Homo sapiens) (UniProt P98170). The test is described as follows: small molecules binding XIAP protein – biophysical, small-molecule microarray, fluorescence 635 nm, primary screen (AID 1181).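 Further: score merges 667 nm emission and signal to noise over triplicate slides.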 The following applies: higher = more signal.

Active and inactive are the calls of the source. Unless noted, how the calls were made is not given here.

Chain of E3 ubiquitin-protein ligase XIAP (Homo sapiens) (P98170 whole entry, looked up): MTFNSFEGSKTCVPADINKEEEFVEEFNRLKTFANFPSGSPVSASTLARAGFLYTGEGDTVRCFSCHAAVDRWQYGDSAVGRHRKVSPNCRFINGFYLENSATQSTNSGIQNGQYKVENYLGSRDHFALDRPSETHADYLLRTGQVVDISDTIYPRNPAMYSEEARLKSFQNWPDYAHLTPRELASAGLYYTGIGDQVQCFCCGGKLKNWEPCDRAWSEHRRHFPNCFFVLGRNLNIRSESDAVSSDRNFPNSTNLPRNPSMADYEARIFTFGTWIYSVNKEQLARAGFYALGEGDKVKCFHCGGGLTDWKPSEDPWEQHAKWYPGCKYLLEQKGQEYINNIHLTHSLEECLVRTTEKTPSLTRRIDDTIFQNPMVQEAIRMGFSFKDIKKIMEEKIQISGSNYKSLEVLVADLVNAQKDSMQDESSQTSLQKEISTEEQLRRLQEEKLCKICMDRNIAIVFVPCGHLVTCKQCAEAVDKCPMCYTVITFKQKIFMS

`COc1cc(NN2C(C(O)C3CCCCC3)C=CC3C(=O)N(c4ccccc4)C(=O)C32)cc(OC)c1OC` (stereo not given): the z-score in [1] is -0.278; in test [2], 0.0809; in test [3], 0.736; in test [4], -0.434; in test [5] it was -1.8; in test [6] it was -1.08. Also, the z-score is 0.0506 (inactive) in test [7]; -0.741 in test [8]; 0.439 in test [9]; -1.37 (inactive) in test [10]; -1.64 in test [11]; 1.2 (inactive) in test [12]. Besides, the z-score in [13] was -1.62 (inactive); in [15], 0.698 (inactive); in [16], 0.135 (inactive); in test [17], -0.0089 (inactive); in [18] it was -0.545 (inactive); in [19], -1.67. Also, the values for the composite z-score in test [14] and in [20] were -0.0779 (inactive) and 0.337, respectively.
On to `COC(=O)C1=CC(CCCO)=CC(c2ccc(CN3CCCC3)cc2)N(Cc2cc3c(cc2Br)OCO3)C=C1C(=O)OC` (stereo not given), for which the z-score in test [1] is -0.392; in test [2], 0.151; in test [3] it was 0.0308; in test [4], 0.0875; in [5], 0.046; in test [6], 0.516. Further, the z-score in [7] was -0.251 (inactive); in [8], 0.144; in [9], -0.0408; in [10], 0.652 (inactive); in [11] it was 0.3; in [12] it was 0.0793 (inactive). In addition, the z-score in test [13] is -0.119 (inactive); in [15], 0.214 (inactive); in [16], 0.73 (inactive); in test [17] it was 0.463 (inactive); in test [18] it was 0.67 (inactive); in test [19] it was -0.0377. Moreover, the composite z-score in test [14] is 0.214 (inactive); in test [20] it was -0.0102.
On to `COCCOC(=O)N1C(=O)[C@@]2(c3cc(C#CCNC(N)=O)ccc31)[C@H](c1ccc(O)cc1)N1[C@H](c3ccccc3)[C@H](c3ccccc3)OC(=O)[C@H]1[C@@H]2C(N)=O`, for which the z-score in test [1] is 1.66; in test [2], -0.654; in test [3] it was 0.405; in test [4], 0.337; in test [5] it was -0.933; in test [6] it was 2.07. The z-score was -0.0574 (inactive) in test [7]; -0.932 in test [8]; -0.139 in test [9]; 0.934 (inactive) in [10]; 1.18 in test [11]; 0.282 (inactive) in test [12]. The z-score in test [13] is -0.96 (inactive); in test [15], 0.0568 (inactive); in test [16], 0.203 (inactive); in test [17], 0.507 (inactive); in [18] it was 1.28 (inactive); in test [19] it was -0.938. Also, the values for the composite z-score in test [14] and in test [20] were 0.329 (inactive) and 0.0372, respectively.
`CCOC(=O)C[C@H]1[C@H](OC(=O)c2ccc(-c3ccccc3)cc2)[C@@H](NC(=O)Cc2ccc(OC)cc2)c2cc(OCCCO)ccc2N1C(=O)Cc1ccc(OC)cc1`: the z-score in [1] was 0.368; in test [2], 0.0052; in test [3], 0.834; in test [4], 0.191; in test [5], -0.102; in [6], 2.01. Moreover, the z-score is 0.262 (inactive) in test [7]; -0.198 in test [8]; -0.128 in [9]; 0.207 (inactive) in [10]; -0.0383 in [11]; 0.574 (inactive) in test [12]. For the same compound, the z-score is 0.796 (inactive) in [13]; 0.149 (inactive) in test [15]; 1.78 (inactive) in test [16]; 1.01 (inactive) in [17]; 0.622 (inactive) in test [18]; 0.643 in test [19]. Also, the composite z-score is 0.593 (inactive) in test [14] and -0.0118 in [20].
On to `O=C1C2C=CC(C(O)c3ccc4c(c3)OCO4)N(Nc3ccccc3)C2C(=O)N1c1ccccc1` (stereo not given), for which the z-score in test [1] was -0.587; in test [2], -0.756; in test [3], -0.634; in [4], -0.427; in test [5], 0.0871; in [6] it was -1.47. Moreover, the z-score in test [7] was -1.19 (inactive); in [8], 0.558; in test [9] it was -0.636; in [10], 0.773 (inactive); in test [11], -0.0551; in test [12] it was 0.939 (inactive). In addition, the z-score in test [13] is -0.793 (inactive); in test [15] it was 0.338 (inactive); in test [16] it was 0.581 (inactive); in [17], -0.0005 (inactive); in [18] it was -0.387 (inactive); in test [19], -0.827. Besides, the composite z-score in [14] is 0.0433 (inactive); in [20], -0.0524.
For `CN(C)C(=O)[C@@]1(Cc2ccccc2)COC(c2ccc(OCCCO)cc2)=N1`, the z-score in [1] was 0.0581; in [2] it was -0.538; in test [3], -0.0485; in test [4], -1.22; in test [5], 0.726; in test [6] it was -0.455. Besides, the z-score is -0.384 (inactive) in test [7]; 0.0953 in test [8]; -1.17 in [9]; -0.193 (inactive) in [10]; -0.272 in test [11]; -3.27 (inactive) in [12]. In addition, the z-score was -0.403 (inactive) in test [13]; -0.841 (inactive) in test [15]; 0.536 (inactive) in [16]; 0.704 (inactive) in test [17]; 1.19 (inactive) in test [18]; 0.449 in test [19]. Moreover, the composite z-score in [14] was 0.263 (inactive); in test [20], 0.521.
Turning to `O=C1C2C=CC(C(O)c3ccc(I)cc3)N(Nc3ccccc3)C2C(=O)N1c1ccccc1` (stereo not given), the z-score in test [1] is 0.0685; in test [2], -0.748; in [3], 0.1; in test [4], 0.196; in [5], -0.311; in [6], -2.3. Also, the z-score was -1.3 (inactive) in test [7]; -0.865 in [8]; -0.603 in test [9]; -0.393 (inactive) in test [10]; -1.04 in [11]; -2.16 (inactive) in test [12]. Further, the z-score in test [13] was -1.38 (inactive); in test [15], 1.58 (inactive); in [16], -0.208 (inactive); in [17], -1.07 (inactive); in test [18], -0.28 (inactive); in [19] it was -0.312. Also, the composite z-score in test [14] was 0.45 (inactive); in [20], 0.162.
As for `CCCC=C(CCC)[C@@H](NC(=O)CCc1ccccc1)c1ccc(C(F)(F)F)cc1`, the z-score was -0.894 in [1]; -0.265 in test [2]; -0.481 in test [3]; -1.2 in test [4]; -2.01 in test [5]; 2.18 in [6]. The z-score in [7] was -0.933 (inactive); in test [8] it was -0.0403; in test [9], -0.774; in [10] it was 0.569 (inactive); in [11], 0.561; in test [12] it was -0.357 (inactive). The z-score in test [13] is -0.407 (inactive); in test [15], 0.0944 (inactive); in test [16], 0.439 (inactive); in test [17], 0.0152 (inactive); in test [18] it was -0.0054 (inactive); in [19], -0.581. The figures for the composite z-score in test [14] and in [20] were -1.39 (inactive) and 0.0734, respectively.
As to `COCC(=C=CC[C@@H](O)c1ccc(OCCO)cc1)CCO`, the z-score in test [1] is 1.46; in [2], 0.376; in test [3], 0.875; in test [4] it was 0.676; in test [5] it was 0.786; in [6] it was 1.32. For the same compound, the z-score was 0.87 (inactive) in [7]; -0.756 in test [8]; -1.1 in test [9]; 1.12 (inactive) in test [10]; 1.37 in test [11]; -0.896 (inactive) in test [12]. The z-score is 1.1 (inactive) in test [13]; 0.424 (inactive) in test [15]; 0.453 (inactive) in [16]; 1.41 (inactive) in test [17]; 1.23 (inactive) in test [18]; 2.08 in test [19]. Moreover, the composite z-score in test [14] is -0.789 (inactive); in [20], -0.0949.

Values taken from PubChem BioAssay.
